# In PubChem BioAssay (NCATS):
# Results filed as inconclusive are left out. Calls of active or inactive are those of the source. Unless noted, calls come from the whole dose curve; as a rule, active = well fitted cell-killing curve with a large enough effect; inconclusive = small, poorly fitted or top-dose-only effect, or effect the other way; inactive = no such curve, though single readings can be large or run the other way.
# Assays:
# [1] = Quantitative High-Throughput drug screen in 47 multiple myeloma cell lines against the NCATS MIPE library collection: KMS28PE_JCRB cell viability assay (AID 1918983); note: nearly all actives have a fitted effect of over 35% in size
# Procedure, shortened: (§1)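 500 cells/well per myeloma line exposed to pinned MIPE 4.0 compounds for 48 h at 37 °C, 5% CO2. Viability read as ATP by CellTiter-Glo luminescence, normalised to DMSO-only (100%) and media-only (0%) wells.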
# [2] = Quantitative High-Throughput drug screen in 47 multiple myeloma cell lines against the NCATS MIPE library collection: KMS34_JCRB cell viability assay (AID 1918985); note: nearly all actives have a fitted effect of over 40% in size
# Procedure, shortened: as §1
# [3] = Quantitative High-Throughput drug screen in 47 multiple myeloma cell lines against the NCATS MIPE library collection: OCIMY7_PLB cell viability assay (AID 1918987); note: nearly all actives have a fitted effect of over 65% in size
# Procedure, shortened: as §1
# [4] = Quantitative High-Throughput drug screen in 47 multiple myeloma cell lines against the NCATS MIPE library collection: OCIMY5_PLB cell viability assay (AID 1918988); note: nearly all actives have a fitted effect of over 65% in size
# Procedure, shortened: as §1
# [5] = Quantitative High-Throughput drug screen in 47 multiple myeloma cell lines against the NCATS MIPE library collection: U266_ATCC cell viability assay (AID 1919864); note: nearly all actives have a fitted effect of over 35% in size
# Procedure, shortened: as §1
# [6] = Quantitative High-Throughput drug screen in 47 multiple myeloma cell lines against the NCATS MIPE library collection: XG6_PLB cell viability assay (AID 1919865); note: nearly all actives have a fitted effect of over 40% in size
# Procedure, shortened: as §1
# [7] = Quantitative High-Throughput drug screen in 47 multiple myeloma cell lines against the NCATS MIPE library collection: XG1_PLB cell viability assay (AID 1919866); note: nearly all actives have a fitted effect of over 35% in size
# Procedure, shortened: as §1
# [8] = Quantitative High-Throughput drug screen in 47 multiple myeloma cell lines against the NCATS MIPE library collection: VP6_DJ cell viability assay (AID 1919867); note: nearly all actives have a fitted effect of over 40% in size
# Procedure, shortened: as §1
# [9] = Quantitative High-Throughput drug screen in 47 multiple myeloma cell lines against the NCATS MIPE library collection: UTMC2_PLB cell viability assay (AID 1919868); conditions: CellTiter-Glo ATP luminescence, 48 h; viability (% of DMSO control): at 45.8 µM (top of the series) unless noted; note: nearly all actives have a fitted effect of over 55% in size
# Procedure, shortened: as §1
# [10] = Quantitative High-Throughput drug screen in 47 multiple myeloma cell lines against the NCATS MIPE library collection: PE2_PLB cell viability assay (AID 1919869); note: nearly all actives have a fitted effect of over 35% in size
# Procedure, shortened: as §1
# [11] = Quantitative High-Throughput drug screen in 47 multiple myeloma cell lines against the NCATS MIPE library collection: PCM6_Riken cell viability assay (AID 1919870); note: nearly all actives have a fitted effect of over 30% in size
# Procedure, shortened: as §1
# [12] = Quantitative High-Throughput drug screen in 47 multiple myeloma cell lines against the NCATS MIPE library collection: RPMI8226_ATCC cell viability assay (AID 1919871); note: nearly all actives have a fitted effect of over 30% in size
# Procedure, shortened: as §1
# [13] = Quantitative High-Throughput drug screen in 47 multiple myeloma cell lines against the NCATS MIPE library collection: OPM2_DSMZ cell viability assay (AID 1919872); note: nearly all actives have a fitted effect of over 30% in size
# Procedure, shortened: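 Luminescent ATP measurement with CellTiter-Glo gives viability, scaled between DMSO-only wells (100%) and media-only wells (0%). Cells, 500 per well, faced library compounds for 48 hours at 37C.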
# [14] = Quantitative High-Throughput drug screen in 47 multiple myeloma cell lines against the NCATS MIPE library collection: KMS11_JCRBsus cell viability assay (AID 1919873); note: nearly all actives have a fitted effect of over 50% in size
# Procedure, shortened: as §1
# [15] = Quantitative High-Throughput drug screen in 47 multiple myeloma cell lines against the NCATS MIPE library collection: KMS28BM_JCRB cell viability assay (AID 1919874); note: nearly all actives have a fitted effect of over 35% in size
# Procedure, shortened: as §1
# [16] = qHTS drug screen for cell cycle checkpoint inhibitors in PARPi-resistant BRCA-mutant ovarian cancer cell lines. (AID 1963452; calls by dose curve); conditions: PEO1/OlaR viability, CellTiter-Glo luminescence, 96 h; for Z-AUC: stronger effect = lower value
# Procedure, shortened: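 PEO1, PEO4 and PEO1/OlaR ovarian cancer cells, 600 per well, exposed 96 h at 37C to a dilution series. Viability read by CellTiter-Glo luminescence, normalized to DMSO and empty wells; activity summarized as Z-AUC.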
# [17] = qHTS for identification of novel therapeutic agents for treatment of microphthalmiaassociated transcription factor (MiT) renal cell carcinoma (RCC) (AID 1963991; calls by dose curve); conditions: CellTiter-Glo, 48 h; for Potency: active = Z-AUC below -0.8 in all three lines; for z-score: stronger effect = lower value
# Procedure, shortened: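 Three TFE3-fusion RCC cell lines (UOK109, UOK124, UOK145), 500 cells/well, were exposed to the 1912-compound MIPE 4.0 library for 48 hours at 37 C. Viability was read by CellTiter-Glo luminescence, normalised to DMSO (100%) and empty wells (0%), with 11-concentration curve fits.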
# [18] = Quantitative High-Throughput drug screen in 47 multiple myeloma cell lines against the NCATS MIPE library collection: OPM1_PLB cell viability assay (AID 1918989); note: nearly all actives have a fitted effect of over 40% in size
# Procedure, shortened: as §1
# [19] = Quantitative High-Throughput drug screen in 47 multiple myeloma cell lines against the NCATS MIPE library collection: SKMM1_PLB cell viability assay (AID 1919863); conditions: SKMM1 myeloma viability, CellTiter-Glo ATP, 48 h; viability: stronger effect = lower value; note: nearly all actives have a fitted effect of over 35% in size
# Procedure, shortened: as §1
# [20] = measured here: PEO1 parental Z-AUC
# [21] = TFE3-RCC UOK109 viability, measured here: UOK109 Z-AUC
# [22] = TFE3-RCC viability, measured here: UOK124 Z-AUC
# [23] = TFE3-RCC viability, measured here: UOK145 Z-AUC
# Potency is the fitted concentration of half-maximal effect.
smiles,measurement,setting,value
CC(C)[C@H](C(=O)Nc1ccc(C(=O)NO)cc1)c1ccccc1,Potency,[1],833 nM (active)
same,Potency,[2],264 nM (active)
same,Potency,[3],418 nM (active)
same,Potency,[4],526 nM (active)
same,Potency,[5],935 nM (active)
same,Potency,[6],2350 nM (active)
same,Potency,[7],833 nM (active)
same,Potency,[8],372 nM (active)
same,Potency,[9],469 nM (active)
same,Potency,[10],1050 nM (active)
same,Potency,[11],935 nM (active)
same,Potency,[12],1320 nM (active)
same,Potency,[13],833 nM (active)
same,Potency,[14],469 nM (active)
same,Potency,[15],526 nM (active)
same,Potency,[16],1380 nM (active)
same,Z-AUC,[16]; [20],-1.53
same,Z-AUC,[16]; measured here: PEO4 Z-AUC,-1.69
same,Potency,[17]; TFE3-RCC UOK109 viability,1870 nM (active)
same,z-score,[17]; [21],-1.43
same,z-score,[17]; [22],-1.8
same,z-score,[17]; [23],-1.54
Clc1cccc(-c2nnnn2Cc2cccnc2)c1Cl,Potency,[1],inactive
same,Potency,[2],inactive
same,Potency,[4],inactive
same,Potency,[18],inactive
same,Potency,[6],16600 nM (active)
same,Potency,[7],18700 nM (active)
same,Potency,[12],inactive
same,Potency,[13],inactive
same,z-score,[17]; [21],0.93
same,z-score,[17]; [22],0.545
same,z-score,[17]; [23],0.374
COC(=O)c1ccc2c(C(=Nc3ccc(N(C)C(=O)CN4CCN(C)CC4)cc3)c3ccccc3)c(O)[nH]c2c1,Potency,[1],7430 nM (active)
same,Potency,[2],18700 nM (active)
same,Potency,[4],7430 nM (active)
same,Potency,[18],2090 nM (active)
same,Potency,[19],9350 nM (active)
same,Potency,[6],46.9 nM (active)
same,Potency,[7],662 nM (active)
same,Potency,[10],10500 nM (active)
same,Potency,[11],2960 nM (active)
same,Potency,[12],3720 nM (active)
CC(O)C1C(=O)N2C(C(=O)O)=C(SC3CNC(C(=O)N(C)C)C3)C(C)C12 (stereo not given),Potency,[1],inactive
same,Potency,[2],inactive
same,Potency,[4],inactive
same,Potency,[18],inactive
same,Potency,[6],inactive
same,Potency,[7],inactive
same,Potency,[8],2640 nM (active)
same,Potency,[10],inactive
same,Potency,[11],inactive
same,Potency,[14],inactive
same,z-score,[17]; [21],0.648
same,z-score,[17]; [22],0.116
same,z-score,[17]; [23],0.637
O=C(C=Cc1cccnc1)NCCCCC1CCN(C(=O)c2ccccc2)CC1,Potency,[1],132 nM (active)
same,Potency,[2],16.6 nM (active)
same,Potency,[4],41.8 nM (active)
same,Potency,[18],11.8 nM (active)
same,Potency,[19],59 nM (active)
same,Potency,[5],18700 nM (active)
same,Potency,[6],74.3 nM (active)
same,Potency,[7],1 nM (active)
same,Potency,[8],18.7 nM (active)
same,Potency,[9],1 nM (active)
same,Potency,[10],13.2 nM (active)
same,Potency,[11],26.4 nM (active)
same,Potency,[12],93.5 nM (active)
same,Potency,[14],14.8 nM (active)
same,Potency,[15],83.3 nM (active)
CC(C)(O)c1cc2nc(-c3cnc(N)nc3)nc(N3CCOCC3)c2s1,Potency,[1],37.2 nM (active)
same,Potency,[2],37.2 nM (active)
same,Potency,[3],372 nM (active)
same,Potency,[4],105 nM (active)
same,Potency,[18],166 nM (active)
same,Potency,[19],235 nM (active)
same,Potency,[5],105 nM (active)
same,Potency,[6],264 nM (active)
same,Potency,[7],118 nM (active)
same,Potency,[8],83.3 nM (active)
same,Potency,[10],105 nM (active)
same,Potency,[11],743 nM (active)
same,Potency,[12],46.9 nM (active)
same,Potency,[13],187 nM (active)
same,Potency,[15],66.2 nM (active)
same,Z-AUC,[16],-1.37 (inactive)
same,Z-AUC,[16]; [20],-1.91
same,Z-AUC,[16]; measured here: PEO4 Z-AUC,-1.8
CCC1=C[C@@H]2CN(C1)Cc1c([nH]c3ccccc13)[C@@](C(=O)OC)(c1cc3c(cc1OC)N(C)[C@@H]1[C@@](O)(C(=O)OC)[C@H](OC(C)=O)[C@]4(CC)C=CCN5CC[C@]31[C@@H]54)C2,Potency,[1],20.9 nM (active)
same,Potency,[2],16.6 nM (active)
same,Potency,[3],166 nM (active)
same,Potency,[4],6.6 nM (active)
same,Potency,[18],26.4 nM (active)
same,Potency,[5],14800 nM (active)
same,Potency,[10],26.4 nM (active)
same,Potency,[12],118 nM (active)
same,Potency,[13],16.6 nM (active)
same,Potency,[15],4.7 nM (active)
CC(C)=CCCC(C)=CCCC(C)=CCSc1ccccc1C(=O)O,Potency,[1],1660 nM (active)
same,Potency,[2],1320 nM (active)
same,Potency,[4],1480 nM (active)
same,Potency,[18],14800 nM (active)
same,Potency,[19],2640 nM (active)
same,Potency,[5],372 nM (active)
same,Potency,[6],4180 nM (active)
same,Potency,[7],662 nM (active)
same,Potency,[8],1870 nM (active)
same,Potency,[9],1180 nM (active)
same,Potency,[10],2350 nM (active)
same,Potency,[11],6620 nM (active)
same,Potency,[12],418 nM (active)
same,Potency,[13],4180 nM (active)
same,Potency,[14],209 nM (active)
same,Potency,[15],5900 nM (active)
O=C(O)[C@H](Cc1c[nH]c2ccccc12)N1C(=O)c2ccccc2C1=O,Potency,[1],inactive
same,Potency,[2],inactive
same,Potency,[3],30300 nM (active)
same,Potency,[4],inactive
same,Potency,[18],inactive
same,viability,[19],111% (inactive)
same,Potency,[8],48100 nM (active)
same,viability (% of DMSO control),[9],115% [at 92.2 µM] (active)
same,Potency,[12],inactive
same,Potency,[13],inactive
same,Potency,[14],inactive
same,Potency,[15],inactive
same,Z-AUC,[16],1.05 (inactive)
same,Z-AUC,[16]; [20],0.982
same,Z-AUC,[16]; measured here: PEO4 Z-AUC,0.872
CC(C)c1nn(-c2c(Cl)cccc2Cl)c2nc(Cc3ccc(OCCO)cc3)[nH]c(=O)c12,Potency,[1],296 nM (active)
same,Potency,[2],118 nM (active)
same,Potency,[3],74.3 nM (active)
same,Potency,[4],74.3 nM (active)
same,Potency,[18],132 nM (active)
same,Potency,[19],332 nM (active)
same,Potency,[5],209 nM (active)
same,Potency,[6],83.3 nM (active)
same,Potency,[7],187 nM (active)
same,Potency,[8],37.2 nM (active)
same,Potency,[9],93.5 nM (active)
same,Potency,[10],74.3 nM (active)
same,Potency,[12],118 nM (active)
same,Potency,[13],264 nM (active)
same,Potency,[14],52.6 nM (active)
same,Z-AUC,[16],-1.25 (inactive)
same,Z-AUC,[16]; [20],-2.35
same,Z-AUC,[16]; measured here: PEO4 Z-AUC,-1.5
same,Potency,[17]; TFE3-RCC UOK109 viability,132 nM (active)
same,z-score,[17]; [21],-2.2
same,z-score,[17]; [22],-1.63
same,z-score,[17]; [23],-2.67
CN1CC[C@@H](c2c(O)cc(O)c3c(=O)cc(-c4ccccc4Cl)oc23)[C@@H](O)C1,Potency,[1],132 nM (active)
same,Potency,[2],74.3 nM (active)
same,Potency,[3],29.6 nM (active)
same,Potency,[4],66.2 nM (active)
same,Potency,[18],83.3 nM (active)
same,Potency,[19],187 nM (active)
same,Potency,[5],166 nM (active)
same,Potency,[8],52.6 nM (active)
same,Potency,[9],83.3 nM (active)
same,Potency,[10],66.2 nM (active)
same,Potency,[11],83.3 nM (active)
same,Potency,[12],235 nM (active)
same,Potency,[13],118 nM (active)
same,Potency,[14],66.2 nM (active)
same,Potency,[15],93.5 nM (active)
same,Z-AUC,[16],-0.536 (inactive)
same,Z-AUC,[16]; [20],-1.36
same,Z-AUC,[16]; measured here: PEO4 Z-AUC,-1.16
